Among the data in PubChem BioAssay (NCATS) are Potency and outcome values, retold here.

Molecules are shown by their SMILES. Results filed as inconclusive are left out. Where a call stands in place of a potency, no number is given. Active and inactive are the calls of the source. Unless noted, calls follow the shape of the full dose curve.

Chain of Tumor necrosis factor (Homo sapiens) (P01375 whole entry, looked up): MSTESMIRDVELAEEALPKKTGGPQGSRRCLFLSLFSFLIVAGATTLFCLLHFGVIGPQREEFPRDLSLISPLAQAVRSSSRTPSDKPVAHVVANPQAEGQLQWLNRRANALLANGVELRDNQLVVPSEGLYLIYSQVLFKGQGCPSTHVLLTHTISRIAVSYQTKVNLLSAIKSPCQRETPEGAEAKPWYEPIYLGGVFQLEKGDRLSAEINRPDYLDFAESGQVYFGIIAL

System in the first assay: not listed separately
The experiment in a line: qHTS assay for small molecule disruptors of the mitochondrial membrane potential - 5 hr assay (AID 651755). Also: nearly all actives have a fitted effect of over 40% in size. Also: potency is read from the fitted curve at half-maximal effect. The note with it: JC-1-type ratio dye; series mostly up to 92.2 µM. The procedure, abridged: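 HepG2 cells (2,000/well), attached overnight, exposed to compound 5 hr at 37C, then Mito-MPS dye 30 min. Fluorescence read for monomers (490/535 nm) and aggregates (540/590 nm).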
In general terms: qHTS replaces the single test concentration by a dilution series.
Turning to `Cc1c(O)cccc1C(=O)N[C@@H](CSc1ccccc1)[C@H](O)CN1C[C@H]2CCCC[C@H]2C[C@H]1C(=O)NC(C)(C)C`, the Potency was 66.8 µM (active).
In the case of `Cc1cc2nc3c(=O)[nH]c(=O)nc-3n(C[C@H](O)[C@H](O)[C@H](O)CO)c2cc1C`, the Potency is 7.5 µM (active).
The same measure, in the same setting: as for `[Cl][In]([Cl])[Cl]`, the entry is “inactive”; as for `CCCCOC(=O)c1ccc(O)cc1`, 37.6 µM (active); as for `COC(=O)C1=C(C)NC(C)=C(C(=O)OC)C1c1ccccc1[N+](=O)[O-]`, “inactive”.
On to `NC(=O)N/N=C/c1ccc([N+](=O)[O-])o1`, for which the Potency result is “inactive”.
Still for that read-out and setting: as for `Oc1cccc(O)c1`, the entry is “inactive”; as for `CCCCCCCCCCCCOS(=O)(=O)O`, “inactive”.

The target in another assay is Tumor necrosis factor (Homo sapiens) (UniProt P01375). Nature of the assay: qHTS assay to identify small molecules that stimulate Tumor Necrosis Factor-alpha (TNF-alpha) secretion (AID 651757; active = well fitted curve in the direction sought with a large enough effect in the signal ratio; the % refers to the signal ratio). The note with it: Human cells, HTRF 665/615 ratio; series mostly up to 92.2 µM. The procedure, abridged:
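THP-1 cells (3000/well) exposed to compounds 17 hrs at 37 C. Secreted TNF-alpha detected by HTRF with cryptate- and XL665-labeled anti-TNF-alpha antibodies after 3 hr at room temperature.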
Regarding `O=C1O[C@H]([C@@H](O)CO)C(O)=C1O`, the result was inactive.
For the molecule `Nc1ccc(S(=O)(=O)Nc2nccs2)cc1`, the result was inactive.
Regarding `C[C@]12C[C@H](O)[C@H]3[C@@H](CCC4=CC(=O)CC[C@@]43C)[C@@H]1CC[C@@H]2C(=O)CO`, the outcome was inactive.
Same read-out and setting: as for `Cc1c(O)cccc1C(=O)N[C@@H](CSc1ccccc1)[C@H](O)CN1C[C@H]2CCCC[C@H]2C[C@H]1C(=O)NC(C)(C)C`, the entry is “inactive”; as for `CC1(C)[C@@H]2CC[C@@]1(C)C(=O)C2`, “inactive”; as for `CN(C)CCC=C1c2ccccc2CCc2ccccc21`, “inactive”.
As for `CC12CCC(CC1)C(C)(C)O2`, the result was inactive.
The same measure, in the same setting: then `[Cl][In]([Cl])[Cl]`, with “inactive”; and `NCCNCCNCCN`, with “inactive”; and `NC(=O)c1ncn([C@@H]2O[C@H](CO)[C@@H](O)[C@H]2O)n1`, with “inactive”.
Still for that read-out and setting: then `CCCCOC(=O)c1ccc(O)cc1`, with “inactive”.
The same measure, in the same setting: as for `COc1ccccc1O`, the entry is “inactive”.
With `Oc1cccc(O)c1`, the result was inactive.
